The text below walks through data of PubChem BioAssay.

The structures appear in SMILES notation.

The assay can be described thus: basal RPMI8226 viability, no added stimulus, profiling panel, cell-based, calcein-AM fluorescence, 48 h, PK04 Diversity Set (AID 1166).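 Note: cells grown under basal conditions without added stimulus; test concentration not given here.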 Particulars: RPMI8226 myeloma viability, higher = more signal.
As for `CCOc1cc(C(O)C2C=CC3C(=O)NC(=O)C3N2Nc2ccccn2)ccc1O` (stereo unspecified), the z-score is -0.328.
Under `Cc1cc(C)c(C(O)C2C=CC3C(=O)N(c4ccccc4)C(=O)C3N2Nc2ccccc2)c(C)c1` (stereo unspecified) stands 0.281; under `CCCC=C(CCC)[C@@H](NS(=O)(=O)c1ccccc1)c1ccc(C(F)(F)F)cc1`, -4.06; under `COCCCNC(=O)[C@@]1(Cc2ccccc2)COC(c2ccc(OCCCO)cc2)=N1`, -1.04.
Under `C[C@@]1([C@@H](NC(=O)c2cccs2)c2ccc(-c3ccccc3)cc2)C[C@H]1C1CCCCC1` stands -4.43; under `COc1ccc(C#Cc2ccc3c(c2)[C@]2(C(=O)N3)[C@H](c3ccc(OCCO)cc3)N3[C@H](c4ccccc4)[C@H](c4ccccc4)OC(=O)[C@H]3[C@@H]2C(=O)N2CCN(c3ncccn3)CC2)cc1`, -0.106; under `CC(C)C[C@@H]1NC(=O)[C@@H]2C[C@H](C(=O)NCc3ccc(F)cc3)[C@H](c3ccc(O)cc3)N2C1=O`, -0.214.
Take `CCCN1C(=O)[C@@H]2Cc3c([nH]c4ccccc34)[C@@H](c3cccc(O)c3)N2C1=O`: the z-score is -0.178.
Under `COC(=O)[C@@]1(Cc2ccc(OC)cc2)[C@H]2c3cc(C(=O)N4CCCC4)n(CCc4ccc(O)c(OC)c4)c3C[C@H]2CN1C(=O)c1ccccc1` stands -0.254; under `C=CC[C@]1(C(=O)NCC(O)CO)N=C(c2ccc(OCCCO)cc2)O[C@H]1c1ccccc1N=[N+]=[N-]` (stereo partly specified), 0.736.
Under `COc1ccc([Si](C)(C)[C@@H]2[C@@H](CCO)O[C@]3(C(=O)N(Cc4ccc(N5C(=O)c6ccccc6Oc6ccccc65)cc4)c4ccccc43)[C@H]2C)cc1` stands -3.17; under `COC(=O)[C@@]1(Cc2ccccc2N=[N+]=[N-])N=C(c2ccc(OCCCO)cc2)O[C@H]1c1ccccc1`, -3.93.
The value for `C=C(COC)/C(=C/C[C@@H](OC(=O)c1ccncc1)c1cccc(OCCO)c1)c1cc(C(=O)OC)ccc1OC` was -2.37; that for `COCCCNC(=O)[C@]1(Cc2ccccc2)N=C(c2ccc(OCCCO)cc2)O[C@@H]1c1ccccc1N=[N+]=[N-]` was -4.29.
As to `Cc1ccccc1C(O)C1C=CC2C(=O)N(C)C(=O)C2N1Nc1ccc([N+](=O)[O-])cc1[N+](=O)[O-]` (stereo unspecified), the z-score was -0.582.
In the case of `CCCCCCCCCCC(O)C1C=CC2C(=O)NC(=O)C2N1Nc1ccccn1` (stereo unspecified), the z-score is -4.13.
Regarding `Cc1ccc(S[C@]2(C(=O)O)CC(=O)N(C3CCCCC3)[C@@H]2c2ccc(CO)cc2)cc1`, the z-score was 0.761.
The value for `CC(C)c1ccc(NN2C(C(O)c3ccccn3)C=CC3C(=O)N(c4ccccc4)C(=O)C32)cc1` (stereo unspecified) was -0.712; that for `COc1ccc(C(=O)Nc2ccc(CN3C(=O)[C@@]4(O[C@@H](CC(=O)N5Cc6ccccc6C[C@H]5CO)[C@H]([Si](C)(C)c5ccc(OC)cc5)[C@H]4C)c4ccccc43)cc2)cc1` was -0.881; that for `CCOC(=O)C[C@H]1[C@H](OC(=O)c2cc3ccccc3oc2=O)[C@@H](NC(=O)c2ccc3ccccc3n2)c2cc(OCCCO)ccc2N1C(=O)c1ccc2ccccc2n1` was -0.719.
Take `COC(=O)[C@]1(Cc2ccccc2CN=[N+]=[N-])N=C(c2ccc(OCCCO)cc2)O[C@@H]1c1ccccc1`: the z-score is -3.96.
The value for `COC(=O)[C@@]1(Cc2ccccc2)[C@H]2c3cc(C(=O)N4CCCC4)n(Cc4ccccc4)c3C[C@H]2CN1C(=O)c1ccccc1` was -4.64; that for `O=C1c2ccccc2C(=O)C2CC([C@H]3Oc4ccccc4S(=O)(=O)N4CCC[C@@H]34)=CCC12` (stereo partly specified) was -0.0759.
`CCOC(=O)C1=CC[C@@H](c2cccc(Br)c2)N(S(=O)(=O)c2ccc(C)cc2)[C@H]1c1ccc([N+](=O)[O-])cc1`: the z-score is -1.24.
On to `C#CCOC(=O)N[C@H](C=CCCCC)c1ccccc1`, for which the z-score was -0.508.
The value for `COCCOC(=O)N1C(=O)[C@@]2(c3ccccc31)[C@H](c1ccccc1OCCO)N1[C@H](c3ccccc3)[C@H](c3ccccc3)OC(=O)[C@H]1[C@@H]2C(=O)N1CCc2cc(OC)c(OC)cc2C1` was -1.49; that for `CN1C(=O)C2C=CC(C(O)c3cccc4ccccc34)N(NC(=O)OC(C)(C)C)C2C1=O` (stereo unspecified) was -1.49.
For `CN(C)C(=O)[C@@]1(Cc2ccccc2N=[N+]=[N-])N=C(c2ccc(OCCCO)cc2)O[C@H]1c1ccccc1N=[N+]=[N-]`, the z-score is -4.47.
The value for `[N-]=[N+]=Nc1ccccc1[C@@H]1OC(c2ccc(OCCCO)cc2)=N[C@]1(CCS(=O)(=O)c1ccccc1)C(=O)NCc1ccccc1` was -0.185.
The value for `CC(C)C(CO)N1C(=O)[C@@H]2[C@H]3C(=O)OCC=C[C@H]3OC23C=CCN(CCN2CCOCC2)C(=O)[C@@H]13` (stereo partly specified) was 0.372.
Under `CN(C)C(=O)[C@@]1(CCC(=O)OC(C)(C)C)N=C(c2ccc(OCCCO)cc2)O[C@H]1c1ccccc1N=[N+]=[N-]` stands 0.0691; under `C=CCNC(=O)[C@H]1[C@@H]2C(=O)O[C@@H](c3ccccc3)[C@@H](c3ccccc3)N2[C@@H](c2ccc(O)cc2)[C@]12C(=O)N(C(=O)OCCOC)c1ccc(C#CC3(O)CCCCCC3)cc12`, -3.53.
For `CCOC(=O)C1=CC[C@@H](c2ccc(N(CC)CC)cc2)N(S(=O)(=O)c2ccc(C)cc2)[C@H]1c1ccc([N+](=O)[O-])cc1`, the z-score was -0.173.
With `CCCNC(=O)[C@@]1(Sc2ccc(C)cc2)CC(=O)N(Cc2ccccc2)[C@@H]1c1ccc(CO)cc1I`, the z-score is -2.52.
In the case of `C[N+](C)(C)CCCCCCNC(=O)[C@H]1C[C@H]2C(=O)N3CCC[C@H]3C(=O)N2[C@H]1c1cccc(OCCO)c1`, the z-score is 0.512.
As to `O=C(O)[C@]1(CCS(=O)(=O)c2ccccc2)N=C(c2ccc(OCCCO)cc2)O[C@@H]1c1ccccc1`, the z-score was 1.18.
